Only a selection was taken, and hits are over-represented in it overall.
ST2 IL33 inh = IL1RL1 inhibition | Q01638 | AlphaLISA ST2-Fc/biotin-IL-33 interaction, 1 h | inhibition, % for hits at 17 µM | actives 2.3% (n = 78,000) | AID 1259354; in the data active means inhibition above about 30%
Target sequence (Q01638 whole entry, looked up): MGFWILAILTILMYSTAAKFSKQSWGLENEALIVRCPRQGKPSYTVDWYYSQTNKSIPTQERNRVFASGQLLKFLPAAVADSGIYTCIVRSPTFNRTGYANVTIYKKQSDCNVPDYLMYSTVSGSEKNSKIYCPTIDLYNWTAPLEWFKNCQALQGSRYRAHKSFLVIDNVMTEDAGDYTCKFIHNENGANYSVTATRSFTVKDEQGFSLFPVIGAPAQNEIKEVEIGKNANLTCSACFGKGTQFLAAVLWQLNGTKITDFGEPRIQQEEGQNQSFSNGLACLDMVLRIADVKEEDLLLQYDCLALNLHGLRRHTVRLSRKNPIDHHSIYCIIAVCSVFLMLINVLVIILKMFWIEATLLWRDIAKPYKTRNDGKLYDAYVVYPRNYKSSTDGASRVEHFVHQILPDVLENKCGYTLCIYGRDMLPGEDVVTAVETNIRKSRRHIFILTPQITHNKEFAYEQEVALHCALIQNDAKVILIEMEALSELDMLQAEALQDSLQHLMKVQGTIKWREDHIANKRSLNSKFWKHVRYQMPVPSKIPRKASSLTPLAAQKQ
Active calls of the source: *.

Screening COc1ccc(Oc2ccc(N)cc2)cc1 returned ST2 IL33 inh 39.0%*.
COc1cc(C(=O)Nc2ccc(C(=O)NCC(C)C)cc2)cc(OC)c1OC was read as ST2 IL33 inh inactive.
CCC(C)N1CCN(C(=O)c2ccncc2)CC1 (stereo not given) was read as ST2 IL33 inh inactive.
`CCOc1ccc(-n2c(=O)c3c(C)c(C)sc3n(CC(=O)N(CC)CC)c2=O)cc1` gave ST2 IL33 inh inactive.
Screening COc1ccc(N2CCN(C(=O)c3cn(C)c(=O)c4cc(OC)c(OC)cc34)CC2)cc1 returned ST2 IL33 inh 46.0%*.
For O=C1c2cccc([N+](=O)[O-])c2C(=O)N1n1cnnc1 the results were ST2 IL33 inh inactive.
C#CCOc1nc2c(c(=O)n(C)c(=O)n2C)n1Cc1ccccc1Cl was read as ST2 IL33 inh inactive.
CCOC(=O)c1c(NC(=O)c2ccc(S(=O)(=O)N3CCCC3)cc2)sc2c1CCN(C)C2 was read as ST2 IL33 inh inactive.
For COCCCNc1nc2c(c(=O)n(C)c(=O)n2C)n1Cc1ccccc1F the results were ST2 IL33 inh inactive.
`CC1=C(C(=O)Nc2cc(C)ccn2)C(c2ccc(N(C)C)cc2)C2=C(CCCC2=O)N1` (stereo not given) gave ST2 IL33 inh inactive.
For O=C1CC(c2ccc3c(c2)OCO3)CC2=C1C(c1cccnc1)Nc1ccccc1N2 (stereo not given) the results were ST2 IL33 inh inactive.
N#CC1=C(N)SC(N)=C(C#N)C1c1cccs1 was read as ST2 IL33 inh inactive.
COc1ccc2cc3cc(C(=O)Nc4cccc(Cl)c4)oc3nc2c1 was read as ST2 IL33 inh 36.0%*.
CCOC(=O)CSc1nc2c(c(=O)n1-c1ccc(C)cc1)SCC2 was read as ST2 IL33 inh inactive.
Screening O=C1CCCCCN1CC(=O)N(Cc1ccsc1)CC1CCCO1 (stereo not given) returned ST2 IL33 inh inactive.
For COc1ccc(-c2cc3ccccn3c2)c(OC)c1 the results were ST2 IL33 inh 50.0%*.
`COc1cccc(-n2c(C)nc3c(cnn3-c3ccccc3Cl)c2=O)c1` gave ST2 IL33 inh inactive.
`CN1C[C@@H](NC(=O)c2ccc(-c3ccccc3)cc2)C[C@H]1c1nc(-c2ccc(Cl)cc2)no1` gave ST2 IL33 inh inactive.
For CC1CC(=O)Nc2ccc([N+](=O)[O-])cc2N1CC(F)(F)F (stereo not given) the results were ST2 IL33 inh inactive.
O=C(COc1ccc(Br)cc1)Nc1ccc(-c2nc3ncccc3o2)cc1 was read as ST2 IL33 inh 33.0%*.
Cc1ccc(-c2csc(Nc3ccc(F)cc3)n2)cc1 was read as ST2 IL33 inh inactive.
`COCCNC(=S)N[C@H]1C[C@H]2C(=O)NC[C@@H](CCC(=O)N3CCN(c4ccccc4)CC3)N2C1` gave ST2 IL33 inh inactive.
For COc1ccc(-c2ncnn2-c2sc3c(c2C#N)CCCC3)cc1 the results were ST2 IL33 inh 44.0%*.
O=S(=O)(NCc1nc2cccnc2n1Cc1ccccc1Cl)c1ccc(Cl)cc1 was read as ST2 IL33 inh inactive.
Screening CCOc1cc2c(cc1OCC)C1C(C(=O)N3CCCCC3CC)c3ccccc3C(=O)N1CC2 (stereo not given) returned ST2 IL33 inh inactive.
`CCOc1cc(/C=C(\C#N)c2nc(-c3ccc(OC)c(OC)c3)cs2)ccc1O` gave ST2 IL33 inh inactive.
Screening O=C(NCc1cccs1)c1cc(-c2ccc(Br)s2)nc2ccccc12 returned ST2 IL33 inh inactive.
Cc1nc(-c2ccncc2)ncc1C(C)NC(=O)c1ccccc1Cl (stereo not given) was read as ST2 IL33 inh inactive.
`CN1CCc2c(sc(NC(=O)C3COc4ccccc4O3)c2-c2nc3ccccc3s2)C1` (stereo not given) gave ST2 IL33 inh inactive.
For N#CCOc1nc(N2CCCCC2)nc(N2CCCCC2)n1 the results were ST2 IL33 inh inactive.
Cc1ccc(-c2nc3n(n2)C(=O)CC(c2ccc(F)cc2)S3)cc1 (stereo not given) was read as ST2 IL33 inh inactive.
For Cn1c(C(=O)N2CCC(CCC(=O)NCc3cccnc3)CC2)cc2ccccc21 the results were ST2 IL33 inh inactive.
COc1ccccc1C(CCNCc1ccco1)c1ccc(OC(C)C)cc1 (stereo not given) was read as ST2 IL33 inh inactive.
Screening CC(C)C(C)(NC(=O)c1cccnc1Oc1ccc(Cl)cc1)C(N)=O (stereo not given) returned ST2 IL33 inh inactive.
